Compound activity (PubChem)
Peg3 prom inh: Peg3 promoter-driven luciferase inhibitors, primary screen, cell-based, HeLa, luciferase luminescence; 360,000 compounds, 1.7% hits; inhibition, % at 20 µM; HeLa PEG-Prom luciferase reporter, overnight;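 active means inhibition of at least 50% at 20 µM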
KKLEB tox: cytotoxicity in KKLEB CF airway cells, primary screen, cytotoxicity control for CF NF-kB inhibitor project, cell-based, uHTS, fluorescence assay plates. activity change (cytotoxicity), % at 5 µM. 360,000 compounds, 0.36% hits. AID 602141, 2011. KKLEB CF airway cells viability, ATPlite luminescence, overnight; hits give low values; cells stimulated with P. aeruginosa culture filtrate;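 active means corrected activity change at or below -50% at 5 µM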
CF NFkB inh: inhibitors of PAF-induced NF-kB signaling, primary screen, cell-based, GFP fluorescence, uHTS; KKLEB NF-kB-GFP reporter, GFP fluorescence overnight; AID 588850, 2011; inhibition, % at 5 µM; 360,000 compounds, 0.86% hits;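 active means at least 50% inhibition at 5 µM, scaled per plate between neutral and stimulator controls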;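 further: PAF is a Pseudomonas aeruginosa culture filtrate used as stimulus; plate controls were PAF-stimulated DMSO wells for no effect and unstimulated DMSO wells for full effect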
HIF-2a block: HIF-2a reporter inhibitors, primary screen, luminescence, 786-0 RCC cells. AID 624352, 2012. inhibition, % at 18.8 µM. 786-0 RCC cells HIF-2a reporter, luciferase luminescence, overnight. 360,000 compounds, 0.72% hits;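 active means inhibition of the luminescence signal of 40% or more relative to plate controls, in a single-dose primary screen at 18.75 µM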
TWEAK Fn14 block: inhibitors of TWEAK-Fn14 signaling, primary screen, luciferase reporter cells, uHTS; inhibition, % at 10 µM; TWEAK-stimulated Fn14 reporter cells, luciferase luminescence, 8 h; 360,000 compounds, 2% hits; in the data active means inhibition above about 50%
TROY NFkB inh: inhibitors of TROY-driven NF-kB signaling, primary screen, Q293 LMP1-TROYcd cells, NF-kB luciferase, uHTS. inhibition, % at 10 µM. 360,000 compounds, 0.98% hits. Q293 LMP1-TROYcd NF-kB luciferase reporter, 4 h;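 active means compounds whose plate-normalised and pattern-corrected inhibition of the luciferase reporter signal at the single screening dose is 50% or more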
Mdm2 MdmX conf: retested Mdm2-MdmX interaction blockers, confirmation, cell-based, luminescence, single concentration, set 2. shares compounds with HIF-2a block. SaOS-2 split-luciferase Mdm2/MdmX complementation. inhibition, % at 8 µM. 740 compounds, 99% hits. AID 504601, 2011;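 active means mean inhibition of the luminescence signal across two replicates at or above 26 percent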
HIF-2a inh conf: HIF-2a reporter inhibitor retest, confirmation, luminescence, 786-0 RCC cells. shares compounds with HIF-2a block. HIF-2a luciferase reporter luminescence, overnight. inhibition, % at 18.8 µM. 1,800 compounds, 56% hits;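 active means mean inhibition across four replicates of at least 40 percent at the single tested concentration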
HIF-1a counter: HIF-1a luciferase reporter signal reduction – MiaPaCa-2 cells, single concentration, counter-screen for HIF-2a inhibitor project, confirmation | shares compounds with HIF-2a block | MiaPaCa-2 HIF-1a luciferase reporter, desferoxamine, overnight | 1,800 compounds, 72% hits | inhibition, % at 18.8 µM;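 active means mean inhibition of the reporter signal across four replicates at the single tested dose of 50% or more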
Starred values were filed as active, the others as inactive; · = not tested or not shown. In the library only some 4% were active in any assay of this set; here they are far more common.

SMILES	Peg3 prom inh	KKLEB tox	CF NFkB inh	HIF-2a block	TWEAK Fn14 block	TROY NFkB inh	HIF-2a inh conf	HIF-1a counter	others
NC(=O)CC(NC(=O)c1ccccc1)c1ccc(NC2CCC2)c([N+](=O)[O-])c1 (stereo not drawn)	6	-5	-20	3	-3	10	·	·
Cc1nc(SCc2ccc(C(=O)O)cc2)nc2c1CCCC2	15	0	0	82*	34	35	89*	62*
COc1ccc(/C=C2\SC(=O)N(CCNC(=O)Cn3[nH]c(=O)c4ccccc4c3=O)C2=O)cc1	12	-11	10	45*	51*	35	77*	12
O=C(OCC(=O)N1CCN(C(=O)c2ccco2)CC1)c1cc(-c2ccccc2)nc2ccccc12	-13	4	-24	-18	10	·	·	·
COc1ccc(Oc2ccc(/C=C/C(=O)c3ccc(O)cc3)cc2[N+](=O)[O-])cc1	108*	-20	35	91*	69*	77*	37	104*
CCN(CC(=O)Nc1ccc2c(c1)OCCO2)c1ccc(S(=O)(=O)N2CCOCC2)cn1	9	3	-10	6	6	-10	·	·
CS(=O)c1nc(-c2ccc(Br)cc2)cc(-c2ccccc2)c1C#N (stereo not drawn)	106*	-31	14	88*	56*	74*	21	98*
COc1ccc2cc1Oc1ccc(cc1)C[C@H]1c3cc(c(OC)cc3CCN1C)Oc1c(OC)c(OC)cc3c1[C@H](C2)N(C)CC3	93*	-14	27	11	-29	-7	·	·	Mdm2 MdmX conf=102*
O=C(Nc1nc2ccsc2c(=O)s1)c1ccc(F)cc1Cl	-213	-8	30	-235	-11	-38	·	·
Cc1ccc(OCC(=O)Nc2ccc(N3CCN(C(=O)c4ccco4)CC3)cc2)cc1	-12	2	-22	9	-1	1	·	·
CCCCc1c(O)nc(SCC(=O)Nc2cccc3ccccc23)n(-c2ccccc2OC)c1=O	2	-10	6	15	4	-1	·	·
COc1ccc(OC)c(C(C[N+](=O)[O-])c2c(C)cc3ccccn23)c1 (stereo not drawn)	37	-14	19	44*	23	1	18	39
CCOc1ccc(-c2cnc3n2CCCCC3)cc1	6	10	8	-16	2	19	·	·
COc1cc(/C=N/N=C2/NC(=O)C(CC(=O)O)S2)ccc1OCc1ccc(Cl)cc1 (stereo not drawn)	-270	5	4	2	-38	-74	·	·
CCOCCn1c(CCCO)nc2ccccc21	-1	4	-4	7	-3	-5	·	·
O=C(NC(CO)(CO)CO)c1coc(=O)c(Br)c1	3	3	20	-13	13	-40	·	·
CN1C[C@@H]2C(c3ccc(Cl)nc3)C3(c4ccccc4)CC2(C3)[C@H]1c1ccccc1 (stereo partly drawn)	1	-5	9	7	4	6	·	·
CC(=O)c1ccc(OC(=O)/C=C/c2ccccc2)cc1	3	3	-5	10	-3	-22	·	·
CC(C)CC(=O)/C(=C\c1ccc(Cl)cc1Cl)n1cncn1	105*	-81*	86*	94*	106*	74*	94*	107*
O=C(/C=C/c1cccc(Cl)c1)c1ccc([N+](=O)[O-])o1	99*	-46	87*	97*	101*	76*	·	·	Mdm2 MdmX conf=102*
